Test results reported in PubChem BioAssay (NCI).
“And” between values parts separate entries of the source, which are not always exact repeats. Equal entries are not always repeated. About 79,000 compounds went through this panel and 15% of them were active in at least one assay; those are over-represented in the sample as a whole. Unmarked numbers belong to inactive results. The source made the active and inactive calls. Rule as the data show it: active = growth inhibition above about 70%; inactive = the rest.

Test: NCI Yeast Anticancer Drug Screen. Data for the cln2 rad14 strain (AID 165);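 also: 0% = growth equal to vehicle treated cultures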
Conditions: S. cerevisiae cln2 rad14 strain, hits give high values
Protocol: Growth inhibition of yeast strains with defined genetic alterations is measured as a screen for potential anti-cancer activity. Selected strains with alterations in DNA damage repair or cell cycle control were exposed to compounds and growth inhibition was measured relative to vehicle treated controls. The strain used in this assay is cln2 rad14

[1] = at 5.0 µM (retest, dose inferred, filed as 0.5)
[2] = at 50.0 µM (retest, dose inferred, filed as 5.0)

Compound	growth inhibition [1]	growth inhibition [2]	growth inhibition (at 50.0 µM)
CC(=O)CC(=O)/C=C/c1cccs1	15%	72% (active)	32.1%
Cc1nc2c(ncn2CCO)c(=O)[nH]1	8%	34%	8.25%
CCn1ncc(N=O)c1N	9%	12%	35.1% and 40.8%
NP1(Oc2ccc(F)cc2)=NP(N)(Oc2ccc(F)cc2)=NP(Oc2ccc(F)cc2)(Oc2ccc(F)cc2)=N1 (configuration not stated)	5%	54%	97% (active)
O=Nn1c2ccccc2c2ccccc21	5%	67%	3.15% and 40.1%
S=C1SCN(CCc2ccccc2)CN1CCc1ccccc1	12%	12%	22.1%
O=[N+]([O-])c1cccc2nc3ccccc3c(NCCc3cccc[n+]3[O-])c12	85% (active)	99% (active)	95.2% (active)
CCN(CC)N=Nc1c(C(N)=O)n[nH]c1C	-55%	-63%	-29.2%
O=C1CC(=O)N(C2CCCCC2)C(=O)N1c1ccccc1S(=O)(=O)Oc1ccccc1	60%	80% (active)	68%
ClCCn1c(CCl)nc2ccc(Cl)cc21	7%	7%	41.2%
c1ccc2c(c1)ccc1c3ccncc3ccc21	-11%	96% (active)	96% (active)
CCOC(=O)c1csc(Br)n1	-8%	39%	83.5% (active)
CCN1/C(=C/c2ccc3ccccc3[n+]2CC)C=Cc2ccccc21	58%	100% (active)	90.9% (active)
Nc1ccc(S(=O)(=O)Nc2ccc(Nc3c4ccccc4nc4ccccc34)cc2)cc1	-3%	7%	13.8%
